Test results reported in the antibiotic and cytotoxicity screens of Wong et al. (2023).
Screen size: about 39,000 compounds; about 3,300 (8.5%) were called active. The sample as a whole holds a higher share of actives than the screen did.

Test system: HepG2
Assay: cytotoxicity call (relative viability < 0.9)
Conditions: 10 µM

| SMILES | cytotoxicity call |
| --- | --- |
| C[C@H]1CCCCO[C@H](CN(C)CC2CCCCC2)[C@@H](C)CN([C@@H](C)CO)C(=O)c2cc(NC(=O)Nc3ccccc3)ccc2O1 | inactive |
| C[C@H](CO)N1C[C@H](C)[C@@H](CN(C)C(=O)Nc2ccc(F)cc2)Oc2ccc(NC(=O)CCCCCC(=O)Nc3ccccc3N)cc2CC1=O | inactive |
| C[C@H]1CCCCO[C@H](CN(C)C(=O)CCC(F)(F)F)[C@@H](C)CN([C@@H](C)CO)C(=O)c2cc(NS(=O)(=O)c3ccc(F)cc3)ccc2O1 | inactive |
| CCCCCCc1ccc(O)cc1O [listing 2 of 2 here] | inactive |
| COc1cc(C=O)ccc1O | active |
| CC(C)CC#Cc1ccc2c(c1)O[C@H](CN(C)C(=O)Cc1ccccn1)[C@@H](C)CN([C@H](C)CO)S2(=O)=O | inactive |
| C[C@H]1CN([C@@H](C)CO)C(=O)Cc2cc(NS(=O)(=O)c3ccc(F)cc3)ccc2O[C@@H]1CN(C)S(=O)(=O)c1ccccc1 | inactive |
| CC(C)NC(=O)N(C)C[C@H]1Oc2ccc(NC(=O)CCC(F)(F)F)cc2C(=O)N([C@H](C)CO)C[C@H]1C | inactive |
| Nc1nc(=O)c2ncn([C@@H]3O[C@H](CO)[C@@H](O)[C@H]3O)c2[nH]1 | inactive |
| CC(C)(C)CC(C)(C)c1cc(Cc2cc(C(C)(C)CC(C)(C)C)cc(-n3nc4ccccc4n3)c2O)c(O)c(-n2nc3ccccc3n2)c1 [listing 2 of 2 here] | inactive |
| CC(C)NC(=O)Nc1ccc2c(c1)C(=O)N([C@H](C)CO)C[C@H](C)[C@H](CN(C)Cc1ccc(C(=O)Nc3ccccc3N)cc1)OCCCC[C@@H](C)O2 | inactive |
| C[C@@H]1CN([C@H](C)CO)C(=O)c2cccc(NC(=O)c3cnccn3)c2O[C@@H]1CN(C)C(=O)NC1CCCCC1 | inactive |
| C[C@H]1CCCCO[C@H](CN(C)C(=O)Nc2cccc3ccccc23)[C@@H](C)CN([C@@H](C)CO)C(=O)c2cc(NS(=O)(=O)c3cn(C)cn3)ccc2O1 | inactive |
| CN(C)CCCNC(=O)[C@@]1(Cc2ccccc2I)c2ccccc2C(=O)N(C2CCCCC2)[C@H]1c1ccc(CO)cc1 | active |
| CC(C)NC(=O)Nc1ccc2c(c1)C(=O)N([C@@H](C)CO)C[C@@H](C)[C@H](CN(C)C(=O)Nc1ccc(C(F)(F)F)cc1)OCCCC[C@H](C)O2 | inactive |
| C[C@@H]1CN([C@@H](C)CO)S(=O)(=O)c2ccc(C#CC3CC3)cc2O[C@H]1CN(C)C(=O)C1CCCCC1 | inactive |
| Cc1noc(C)c1S(=O)(=O)Nc1ccc2c(c1)CC(=O)N([C@@H](C)CO)C[C@H](C)[C@H](CN(C)Cc1ccc3c(c1)OCO3)O2 | inactive |
| CC(C)(C)CC(C)(C)c1cc(Cc2cc(C(C)(C)CC(C)(C)C)cc(-n3nc4ccccc4n3)c2O)c(O)c(-n2nc3ccccc3n2)c1 [listing 1 of 2 here] | inactive |
| NNc1ccc2c(N)[nH]nc2c1 | inactive |
| C[C@@H]1CN([C@@H](C)CO)C(=O)c2cccc(NC(=O)Nc3ccc4c(c3)OCO4)c2O[C@H]1CN(C)Cc1ccc(C(=O)Nc2ccccc2N)cc1 | inactive |
| CC(=O)OC[C@H]1O[C@H](C/C=N/O[C@H](C)c2cn([C@@H]3COC[C@H]3O)nn2)C=C[C@@H]1OC(C)=O | inactive |
| CC(C)(Sc1cc(C(C)(C)C)c(O)c(C(C)(C)C)c1)Sc1cc(C(C)(C)C)c(O)c(C(C)(C)C)c1 | inactive |
| C[C@H](CO)N1C[C@H](C)[C@H](CN(C)C(=O)CN2CCOCC2)Oc2ncc(/C=C/c3ccccc3)cc2C1=O | inactive |
| Cn1cnc(S(=O)(=O)N2C[C@H](O)COC[C@H]3O[C@H](CC(=O)NC4Cc5ccccc5C4)CC[C@@H]32)c1 | inactive |

| SMILES | cytotoxicity call |
| --- | --- |
| C[C@H](O)C#Cc1ccc2c(c1)O[C@@H](CN(C)C(=O)C1CCCCC1)[C@@H](C)CN([C@H](C)CO)S2(=O)=O | inactive |
| COc1ccccc1C#Cc1ccc2c(c1)O[C@@H](CN(C)Cc1cccnc1)[C@H](C)CN([C@@H](C)CO)S2(=O)=O | inactive |
| CC(=O)N1[C@@H]2c3ccc(-c4ccccc4)c(=O)n3C[C@H]1[C@H](CO)[C@H]2C(=O)NCCCN1CCOCC1 | inactive |
| CN(C)CCCNC(=O)C[C@@H]1CC[C@H]2[C@@H](COC[C@@H](O)CN2S(=O)(=O)c2ccc(F)cc2)O1 | inactive |
| Cc1cc2cc(C)nn2c(N)n1 | inactive |
| Cc1noc(C)c1NC(=O)Nc1cccc2c1O[C@@H](CN(C)Cc1ccc(-c3ccccc3)cc1)[C@@H](C)CN([C@@H](C)CO)C2=O | inactive |
| C[C@H](CO)N1C[C@H](C)[C@@H](CN(C)C(=O)c2cc(Cl)cc(Cl)c2)OCc2ccccc2-c2c(n(C)c3ccccc23)C1=O | active |
| CCCCCCc1ccc(O)cc1O [listing 1 of 2 here] | active |
| Cc1ccc(S(=O)(=O)N2C[C@H](O)COC[C@@H]3O[C@H](CC(=O)N4CCc5ccccc5C4)CC[C@H]32)cc1 | inactive |
| C[C@@H]1CN([C@@H](C)CO)C(=O)c2cc(NC(=O)CCCCCC(=O)Nc3ccccc3N)ccc2O[C@@H]1CN(C)Cc1ccc(C(F)(F)F)cc1 | inactive |
| C[C@@H]1CN([C@H](C)CO)C(=O)c2cc(-c3cncnc3)cnc2O[C@H]1CN(C)C(=O)Nc1ccc2c(c1)OCO2 | inactive |
| C[C@@H]1CN([C@@H](C)CO)C(=O)c2cc(NC(=O)Nc3ccc(C(F)(F)F)cc3)ccc2O[C@@H](C)CCCCO[C@H]1CN(C)S(=O)(=O)c1ccc(F)cc1 | inactive |
| C[C@@H]1CN([C@@H](C)CO)S(=O)(=O)c2ccc(-c3cncnc3)cc2O[C@@H]1CN(C)C(=O)c1ccc2c(c1)OCO2 | inactive |
| NCC(=O)NC1CCCCC1 | inactive |
| CC(C)NC(=O)Nc1cccc2c1O[C@@H](CN(C)S(=O)(=O)c1ccc(Cl)cc1)[C@@H](C)CN([C@H](C)CO)C2=O | inactive |
| CC1(O)CCC(C(C)(C)O)CC1.O (centres undefined) | inactive |
| C[C@H](CO)N1C[C@H](C)[C@@H](CN(C)Cc2ccccc2)Oc2c(NC(=O)CCCCCC(=O)Nc3ccccc3N)cccc2C1=O | inactive |
| COc1ccc(CN(C)C[C@H]2OCCCC[C@H](C)Oc3ccc(NC(=O)NC(C)C)cc3C(=O)N([C@@H](C)CO)C[C@@H]2C)cc1 | inactive |
| O=C(/C=C/c1cc2c(cc1Br)OCCO2)c1c(-c2ccccc2)c2cc(Cl)ccc2[nH]c1=O | active |
| C[C@@H]1CCCCO[C@@H](CN(C)S(=O)(=O)c2ccc(Cl)cc2)[C@@H](C)CN([C@@H](C)CO)C(=O)c2cc(NS(=O)(=O)c3ccc(F)cc3)ccc2O1 | active |
| Nc1ncnc2c1ncn2C1OC(COP(=O)(O)O)C(O)C1O (centres undefined) | inactive |
| Cc1ccc(S(=O)(=O)Nc2ccc3c(c2)C(=O)N([C@@H](C)CO)C[C@@H](C)[C@H](CN(C)CC2CCCCC2)OCCCC[C@@H](C)O3)cc1 | inactive |
| Cc1noc(C)c1S(=O)(=O)N(C)C[C@@H]1Oc2ccc(NC(=O)Cc3ccccc3)cc2CC(=O)N([C@@H](C)CO)C[C@H]1C | inactive |
| C[C@@H]1CN([C@@H](C)CO)C(=O)Cc2cc(NC(=O)CCN3CCOCC3)ccc2O[C@@H]1CN(C)C(=O)NC1CCCCC1 | inactive |
